We go through 40 compounds from PubChem BioAssay (Tox21).

Molecules are shown by their SMILES. Inconclusive results are not listed. Activity calls are given as the source filed them. Calls follow the shape of the dose curve; as a rule, active = well fitted cell-killing curve with a large enough effect in the repeat runs; inconclusive = weak or mixed curves, or effect the other way; inactive = no such curve, though single readings can be large or run the other way.

The nature of the test: qHTS assay for small molecule activators of the heat shock response signaling pathway - cell viability counter screen (AID 743209). Also: nearly all actives have a fitted effect of over 50% in size. As to conditions: HSE-bla HeLa viability, CellTiter-Glo luminescence, 5 h; series mostly up to 62.6 µM. The text has this: U.S. Tox21 Program National Center for Advancing Translational Sciences [NCATS] NIH Chemical Genomics Center [NCGC] U.S. Environmental Protection Agency [EPA] National Institutes of Environmental Health Sciences [NIEHS] National Toxicology Program [NTP] U.S. Food and Drug Administration [FDA] Tox21 Assay Overview: Various chemicals, environmental and physiological stress conditions may lead to the activation of heat shock response/ unfolded protein response (HSR/UPR). There are three heat shock transcription factors (HSFs) (HSF-1, -2, and -4) mediating transcriptional regulation of the human HSR. To identify the compounds that activate HSR signaling, HSE-bla HeLa cell line (Invitrogen, Carlsbad, CA, USA) containing a beta-lactamase reporter gene under the control of the heat shock response elements was used to screen Tox21 10K compound library. The cytotoxicity of the Tox21 compound library against the HSE-bla HeLa cell line was tested in parallel by measuring the cell viability using CellTiter-Glo assay (Promega, Madison, WI) in the same wells.
Tox21 Assay Protocol Summary: The CellSensor HSE-bla HeLa cells (Invitrogen, Carlsbad, CA, USA) were dispensed at 1500 cells/6uL/well into 1536-well black wall/clear bottom plates using a Multidrop combi (Thermo Fisher Scientific, Waltham, MA) dispenser. After the assay plates were incubated at 37 C and 5% CO2 overnight, 23 nL of compounds dissolved in DMSO, positive controls or DMSO only was transferred to the assay plate by a Pintool station (Kalypsys, San Diego, CA). The plates were incubated at 37 C for 5 h. After 1 uL of LiveBLAzerTM B/G FRET substrate was added using a Flying Reagent Dispenser (FRD, Beckman Coulter, Indianapolis, IN, USA), the plates were incubated at room temperature for 2.5 h, and fluorescence intensity was measured by an Envision plate reader (PerkinElmer, Shelton, CT). For cell viability readout that measures cytotoxicity, 3 ul/well of CellTiter-Glo reagent was added into the assay plates using a FRD. After 30 min incubation at room temperature, the luminescence intensity in the plates was measured using a ViewLux (PerkinElmer) plate reader.
Take `COc1c2occc2cc2ccc(=O)oc12`: the outcome was inactive.

For `c1ccc2[nH]ccc2c1`, the compound was classed as inactive.

In the case of `O=C(c1ccccc1)c1ccccc1`, the call was inactive.

As for `O=C(O)c1cccc([N+](=O)[O-])c1`, the compound was classed as inactive.

`O=c1ccc2ccccc2o1`: the outcome was inactive.

For the compound `O=C(O)c1[nH]n(-c2ccc(S(=O)(=O)O)cc2)c(=O)c1N=Nc1ccc(S(=O)(=O)O)cc1`, the call was inactive.

As to `CC(=O)Nc1nnc(S(N)(=O)=O)s1`, the compound was classed as inactive.

Consider `Cc1ccc(S(=O)(=O)NC(=O)NN2CCCCCC2)cc1`, for which the compound was called inactive.

Consider `CC(=O)NS(=O)(=O)c1ccc(N)cc1`, for which the result was inactive.

`CC(C)[C@@H]1CC[C@@H](C)C[C@H]1O`: the call was inactive.

Consider `CCCC(CCC)C(=O)O`, for which the compound was called inactive.

Take `Nc1ccc(O)c(C(=O)O)c1`: the compound was classed as inactive.

Take `O=C(O)CCC(=O)O`: the result was inactive.

On to `CC(=O)OCC(COC(C)=O)OC(C)=O`, for which the call was inactive.

For `CCCCC(CC)COC(=O)/C=C/c1ccc(OC)cc1` (stereo not given), the compound was classed as inactive.

For the compound `Cc1cc(=O)[nH]c(=S)[nH]1`, the compound was classed as inactive.

With `Cc1ccc(C)c(OCCCC(C)(C)C(=O)O)c1`, the outcome was inactive.

With `NC(N)=O`, the compound was called inactive.

With `Cc1ccc(O)cc1`, the compound was called inactive.

With `Nc1ccc(C(=O)O)cc1`, the result was inactive.

`O=C(O)c1cccnc1`: the outcome was inactive.

With `O=c1cc[nH]c(=S)[nH]1`, the result was inactive.

For `Nc1ccc(S(=O)(=O)c2ccc(N)cc2)cc1`, the outcome was inactive.

Consider `O=C1CN(/N=C/c2ccc([N+](=O)[O-])o2)C(=O)N1`, for which the compound was classed as inactive.

Turning to `CCCN(CCC)S(=O)(=O)c1ccc(C(=O)O)cc1`, the call was inactive.

Regarding `N=C(N)c1ccc(OCCCCCOc2ccc(C(=N)N)cc2)cc1`, the call was inactive.

On to `Cc1noc(NS(=O)(=O)c2ccc(N)cc2)c1C`, for which the result was inactive.

Take `O=C(O)c1cc(N=Nc2ccc(S(=O)(=O)Nc3ccccn3)cc2)ccc1O`: the compound was called inactive.

As to `O=C1NC(=O)c2ccccc21`, the compound was called inactive.

Turning to `NNC(=O)c1ccncc1`, the compound was classed as inactive.

For the compound `C[C@]12C=CC(=O)C=C1CC[C@@H]1[C@@H]2[C@@H](O)C[C@@]2(C)[C@H]1CC[C@]2(O)C(=O)CO`, the compound was called inactive.

As for `CNC[C@H](O)c1cccc(O)c1`, the call was inactive.

Regarding `Cc1ccccc1C(OCCN(C)C)c1ccccc1` (stereo not given), the call was inactive.

`NC(N)=NC(=O)c1nc(Cl)c(N)nc1N`: the call was inactive.

Regarding `O=S(=O)(O)NC1CCCCC1`, the compound was classed as inactive.

For `Oc1ccc(/C=C/c2cc(O)cc(O)c2)cc1`, the compound was classed as inactive.

Regarding `CC(O)CN(CCN(CC(C)O)CC(C)O)CC(C)O` (stereo not given), the outcome was inactive.

With `CCCNC(=O)NS(=O)(=O)c1ccc(Cl)cc1`, the outcome was inactive.

For `NC(=O)c1cnccn1`, the outcome was inactive.

On to `CC1(C)[C@@H]2CC[C@@]1(C)C(=O)C2`, for which the call was inactive.
